In the supplement of paper PMC11732987, “Enantioselective OTUD7B fragment discovery through chemoproteomics screening and high-throughput optimisation” (Communications Chemistry, 2025):

Columns and labels:
Experiment in all cases: log2 ratio of Biotin-Ahx-Ub-VS probe labelling (fragment/DMSO); higher = less target engagement (more negative = stronger competition), active = hit call of the paper (q ≤ 0.05, log2 ratio ≤ -1)
Conditions in all cases: compound concentration: 200 uM; treatment time: 3 h
OTUD6B = target: T1, OTUD6B (UniProt Q8N6M0)
T1 sequence (whole entry): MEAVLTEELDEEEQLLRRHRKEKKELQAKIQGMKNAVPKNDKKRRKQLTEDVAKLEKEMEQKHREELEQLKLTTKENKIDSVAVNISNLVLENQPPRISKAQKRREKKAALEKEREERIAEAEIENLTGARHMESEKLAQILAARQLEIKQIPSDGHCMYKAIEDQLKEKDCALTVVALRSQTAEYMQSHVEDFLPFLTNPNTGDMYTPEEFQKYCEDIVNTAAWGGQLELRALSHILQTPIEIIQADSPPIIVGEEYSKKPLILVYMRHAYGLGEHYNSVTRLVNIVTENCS
In short: (§1)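 HEK293T lysate (495 µg per sample, in Tris/CHAPS/IGEPAL buffer with protease inhibitors) was exposed in triplicate for 3 h to fragment at 200 µM or to vehicle, then to Biotin-Ahx-Ub-VS at 0.5 µM final for 1 h. Labelled DUBs were enriched on NeutrAvidin, digested with LysC and trypsin, and analysed by diaPASEF LC-MS/MS. Spectronaut label-free quantities were normalised to the global median, and values are average log2 ratios of fragment over vehicle from an unpaired t-test. Only proteins with ≥2 unique peptides were used.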

OTUD7B = target: T2, OTUD7B (UniProt Q6GQQ9)
T2 sequence (whole entry): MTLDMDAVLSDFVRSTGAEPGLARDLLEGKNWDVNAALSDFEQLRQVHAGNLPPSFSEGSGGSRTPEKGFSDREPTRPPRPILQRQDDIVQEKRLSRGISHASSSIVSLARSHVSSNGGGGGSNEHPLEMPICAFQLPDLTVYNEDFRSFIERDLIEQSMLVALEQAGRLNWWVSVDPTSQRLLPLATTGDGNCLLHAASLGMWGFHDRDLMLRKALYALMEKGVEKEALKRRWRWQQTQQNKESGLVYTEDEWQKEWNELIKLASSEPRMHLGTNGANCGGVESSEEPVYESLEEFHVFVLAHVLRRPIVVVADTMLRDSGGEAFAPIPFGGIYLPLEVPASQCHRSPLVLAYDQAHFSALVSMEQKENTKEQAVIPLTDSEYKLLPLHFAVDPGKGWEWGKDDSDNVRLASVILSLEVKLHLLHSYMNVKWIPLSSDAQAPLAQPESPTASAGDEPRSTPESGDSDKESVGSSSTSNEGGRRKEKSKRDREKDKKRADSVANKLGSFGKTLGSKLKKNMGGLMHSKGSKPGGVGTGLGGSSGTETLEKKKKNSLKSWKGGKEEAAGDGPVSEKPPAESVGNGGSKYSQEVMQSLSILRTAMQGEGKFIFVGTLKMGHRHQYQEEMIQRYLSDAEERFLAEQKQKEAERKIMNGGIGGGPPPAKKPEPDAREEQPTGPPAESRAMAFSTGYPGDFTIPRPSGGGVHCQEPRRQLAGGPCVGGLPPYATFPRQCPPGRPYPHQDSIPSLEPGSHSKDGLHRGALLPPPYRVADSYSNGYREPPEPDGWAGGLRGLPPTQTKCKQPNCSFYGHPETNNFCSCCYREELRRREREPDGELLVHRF
In short: as §1

PRPF8 = PRPF8 (UniProt Q6P2Q9)
In short: as §1

PSMD7 = target: T3, PSMD7 (UniProt P51665)
T3 sequence (whole entry): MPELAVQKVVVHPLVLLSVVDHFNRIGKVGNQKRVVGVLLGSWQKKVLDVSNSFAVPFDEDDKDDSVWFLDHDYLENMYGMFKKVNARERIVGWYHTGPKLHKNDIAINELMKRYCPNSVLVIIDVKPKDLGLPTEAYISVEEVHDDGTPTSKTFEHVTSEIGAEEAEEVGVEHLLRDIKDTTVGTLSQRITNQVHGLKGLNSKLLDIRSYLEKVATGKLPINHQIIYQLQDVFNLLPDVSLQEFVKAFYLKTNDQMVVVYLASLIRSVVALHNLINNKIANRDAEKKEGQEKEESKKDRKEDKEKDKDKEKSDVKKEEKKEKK
In short: as §1

UCHL1 = UCHL1 (UniProt P09936)
In short: as §1

UCHL3 = target: T4, UCHL3 (UniProt P15374)
T4 sequence (whole entry): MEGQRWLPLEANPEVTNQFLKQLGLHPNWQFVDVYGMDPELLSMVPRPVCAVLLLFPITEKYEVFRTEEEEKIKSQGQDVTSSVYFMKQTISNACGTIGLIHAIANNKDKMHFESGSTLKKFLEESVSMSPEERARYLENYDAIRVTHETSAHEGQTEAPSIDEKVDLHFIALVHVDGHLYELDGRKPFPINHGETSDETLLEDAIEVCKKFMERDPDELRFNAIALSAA
In short: as §1

UCHL5 = target: T5, UCHL5 (UniProt Q9Y5K5)
T5 sequence (whole entry): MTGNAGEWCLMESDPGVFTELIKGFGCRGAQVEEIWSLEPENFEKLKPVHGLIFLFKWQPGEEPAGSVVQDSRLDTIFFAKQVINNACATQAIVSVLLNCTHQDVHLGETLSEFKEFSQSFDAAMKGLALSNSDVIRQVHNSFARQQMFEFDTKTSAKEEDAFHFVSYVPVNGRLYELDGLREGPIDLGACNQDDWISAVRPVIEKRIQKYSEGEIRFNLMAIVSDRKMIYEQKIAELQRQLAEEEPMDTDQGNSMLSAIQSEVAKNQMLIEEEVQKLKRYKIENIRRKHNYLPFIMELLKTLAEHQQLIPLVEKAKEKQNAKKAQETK
In short: as §1

USP10 = USP10 (UniProt Q14694)
In short: as §1

USP15 = target: T6, USP15 (UniProt Q9Y4E8)
T6 sequence (whole entry): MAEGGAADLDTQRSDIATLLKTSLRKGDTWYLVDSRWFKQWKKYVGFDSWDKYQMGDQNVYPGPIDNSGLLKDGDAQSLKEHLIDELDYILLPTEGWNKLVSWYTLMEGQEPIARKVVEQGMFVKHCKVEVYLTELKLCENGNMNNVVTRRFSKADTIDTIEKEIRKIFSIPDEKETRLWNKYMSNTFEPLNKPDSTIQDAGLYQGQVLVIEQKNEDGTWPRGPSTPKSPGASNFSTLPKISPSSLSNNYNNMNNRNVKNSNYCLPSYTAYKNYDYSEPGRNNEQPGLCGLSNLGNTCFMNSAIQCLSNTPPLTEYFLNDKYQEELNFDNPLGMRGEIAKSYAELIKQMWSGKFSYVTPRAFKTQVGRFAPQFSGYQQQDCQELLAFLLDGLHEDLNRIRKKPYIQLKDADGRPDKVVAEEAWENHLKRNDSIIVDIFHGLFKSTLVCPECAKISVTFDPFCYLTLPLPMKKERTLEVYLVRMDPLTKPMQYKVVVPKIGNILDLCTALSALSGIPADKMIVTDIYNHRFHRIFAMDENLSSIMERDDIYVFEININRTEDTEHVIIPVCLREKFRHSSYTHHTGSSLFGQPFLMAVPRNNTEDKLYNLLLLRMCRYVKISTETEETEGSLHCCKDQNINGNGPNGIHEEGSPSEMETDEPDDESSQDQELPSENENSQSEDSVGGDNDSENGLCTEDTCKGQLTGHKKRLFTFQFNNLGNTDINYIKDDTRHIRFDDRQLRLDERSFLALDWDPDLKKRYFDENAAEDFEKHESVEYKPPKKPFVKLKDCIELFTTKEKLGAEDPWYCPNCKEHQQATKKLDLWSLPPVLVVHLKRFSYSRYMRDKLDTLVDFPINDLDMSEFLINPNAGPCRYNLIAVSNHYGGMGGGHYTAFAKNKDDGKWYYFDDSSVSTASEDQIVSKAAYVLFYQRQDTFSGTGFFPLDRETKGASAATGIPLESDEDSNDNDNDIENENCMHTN
In short: as §1

USP16 = USP16 (UniProt Q9Y5T5)
In short: as §1

Measured: log2 ratio of Biotin-Ahx-Ub-VS probe labelling

USP16, sequence (Q9Y5T5 whole entry, looked up): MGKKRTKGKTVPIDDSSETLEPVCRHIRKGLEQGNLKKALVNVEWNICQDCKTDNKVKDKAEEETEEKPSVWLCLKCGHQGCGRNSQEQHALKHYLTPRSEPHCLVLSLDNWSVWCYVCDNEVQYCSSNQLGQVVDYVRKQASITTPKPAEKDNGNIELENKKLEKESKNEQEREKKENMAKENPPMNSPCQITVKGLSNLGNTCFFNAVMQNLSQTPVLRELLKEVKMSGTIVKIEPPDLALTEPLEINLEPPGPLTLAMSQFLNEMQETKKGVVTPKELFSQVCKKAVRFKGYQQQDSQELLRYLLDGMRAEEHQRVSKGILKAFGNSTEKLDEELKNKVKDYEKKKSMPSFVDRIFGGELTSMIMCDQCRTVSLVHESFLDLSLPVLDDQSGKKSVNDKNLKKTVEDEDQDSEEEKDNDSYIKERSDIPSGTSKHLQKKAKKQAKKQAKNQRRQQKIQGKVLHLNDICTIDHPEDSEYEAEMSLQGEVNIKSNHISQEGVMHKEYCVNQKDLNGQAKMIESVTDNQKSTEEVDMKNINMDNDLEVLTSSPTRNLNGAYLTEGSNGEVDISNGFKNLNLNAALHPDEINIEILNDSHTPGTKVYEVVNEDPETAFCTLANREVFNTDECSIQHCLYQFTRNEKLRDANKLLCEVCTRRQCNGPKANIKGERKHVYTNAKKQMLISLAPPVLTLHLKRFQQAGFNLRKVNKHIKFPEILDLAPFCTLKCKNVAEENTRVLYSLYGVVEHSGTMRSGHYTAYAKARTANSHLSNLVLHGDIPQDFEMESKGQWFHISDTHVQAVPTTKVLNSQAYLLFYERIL
UCHL1, sequence (P09936 whole entry, looked up): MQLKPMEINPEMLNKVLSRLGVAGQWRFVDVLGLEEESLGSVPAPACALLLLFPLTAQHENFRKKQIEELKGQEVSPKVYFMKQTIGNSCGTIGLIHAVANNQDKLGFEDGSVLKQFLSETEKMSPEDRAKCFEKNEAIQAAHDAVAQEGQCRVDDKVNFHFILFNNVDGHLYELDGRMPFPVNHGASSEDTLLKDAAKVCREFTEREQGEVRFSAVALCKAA
USP10, sequence (Q14694 whole entry): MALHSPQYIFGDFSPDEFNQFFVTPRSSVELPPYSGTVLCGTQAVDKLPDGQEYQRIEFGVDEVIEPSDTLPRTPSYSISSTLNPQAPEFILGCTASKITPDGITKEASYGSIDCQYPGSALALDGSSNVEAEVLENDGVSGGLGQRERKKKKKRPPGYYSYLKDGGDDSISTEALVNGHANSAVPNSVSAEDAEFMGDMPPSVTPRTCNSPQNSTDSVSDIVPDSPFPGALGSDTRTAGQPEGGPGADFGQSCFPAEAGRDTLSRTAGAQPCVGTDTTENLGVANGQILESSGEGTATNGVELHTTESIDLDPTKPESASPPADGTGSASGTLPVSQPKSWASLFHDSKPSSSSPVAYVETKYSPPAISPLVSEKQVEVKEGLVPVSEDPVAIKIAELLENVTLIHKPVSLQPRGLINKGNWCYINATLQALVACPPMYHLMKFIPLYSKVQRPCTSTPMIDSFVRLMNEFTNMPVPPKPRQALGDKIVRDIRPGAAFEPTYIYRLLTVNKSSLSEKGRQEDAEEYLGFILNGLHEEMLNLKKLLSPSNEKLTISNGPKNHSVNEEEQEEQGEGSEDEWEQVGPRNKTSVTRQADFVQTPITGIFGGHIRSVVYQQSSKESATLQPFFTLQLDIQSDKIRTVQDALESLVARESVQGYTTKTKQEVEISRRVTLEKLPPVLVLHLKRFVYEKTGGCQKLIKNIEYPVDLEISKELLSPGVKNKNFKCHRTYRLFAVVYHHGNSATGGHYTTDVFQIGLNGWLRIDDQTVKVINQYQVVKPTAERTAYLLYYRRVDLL

O=C(CCl)Nc1ccccc1C(F)(F)F
inactive: OTUD6B -0.447 | OTUD7B -0.668 | PRPF8 0.155 | PSMD7 -0.0779 | UCHL1 -0.977 | UCHL3 0.2 | UCHL5 -0.341 | USP10 -0.0659 | USP15 -0.122 | USP16 -0.0895
